Sampled rows, rich in hits. Any-hit rate of the full collection: about 3.5%.
mHTT CaM bind: mHTT-calmodulin interaction abrogation; inhibition, % at 15 µM; hit rate 3.6% among 190,000; AlphaScreen His-mHTT/GST-CaM binding, luminescence; P42858
Pf apPOL inh: Pf-apPOL DNA polymerase inhibition; inhibition, % at 10 µM; AID 1794808; hit rate 0.25% among 210,000; Recombinant Pf-apPOL, molecular beacon fluorescence, 1.5 h
Each line names hits and unclear results; the compound was inactive in the other large screens; ! = a repeat was not active. Rule as the data show it: active = inhibition above about 50%; inactive = the rest.

CC(=O)N1CCc2cc(S(=O)(=O)N3C(C)CCCC3C)ccc21 (centres undefined)	none
Cc1nc(C)c(Cc2ccc(Cl)cc2)c(N2CCN(C(=O)C3CC3)CC2)n1	none
N#CC1=C(SCC(=O)Nc2ccccc2)NC(=O)CC1c1ccccc1Cl (centres undefined)	none
CC1(C)CC(=O)C2=C(C1)Nc1ccccc1N(C(=O)C(F)(F)F)C2c1cccnc1 (centres undefined)	Pf apPOL inh 62.7
CCCCNC(=O)CCc1nc2ccccc2n(Cc2c(F)cccc2Cl)c1=O	none
O=S1(=O)N[C@@H](Cc2ccccc2)COc2cccc(N3CCN(Cc4ccccc4F)CC3)c21	mHTT CaM bind 89
Cc1nnsc1C(=O)NCc1cc(-c2cccs2)on1	none
COc1nc(Nc2cc(Cl)ccc2OC)nc(OC)n1	none
CCNC(=O)NC1CCN(c2nc3ccccc3n(C)c2=O)CC1	none
CCOC(=O)c1nc(C)sc1-c1ccnn1C(=O)c1ccc(OC)cc1	none (no result: mHTT CaM bind)
O=C(Nc1ccc(NC(=O)C2CCCC2)cc1)C1CCCC1	none
CCN(CC)C(=O)c1cc2c(n1C)CCN(Cc1ccc(F)cc1)C2	none
CCOc1ccc(N2C(=O)CC(NCc3ccc(F)cc3)C2=O)cc1 (centres undefined)	none
O=C(CCS(=O)(=O)Cc1ccc(Cl)cc1)NCc1ccccc1Cl	none
Cc1cccc(CNC(=O)c2nn(C)c3c2CN(C(=O)c2cccc(Cl)c2)CC3)c1	mHTT CaM bind 76
N#Cc1ccc(N2CCCC2)c(C#N)c1Cl	none (no result: mHTT CaM bind)
N#CC1=C(N)Oc2n[nH]c(C(F)(F)F)c2C1c1ccco1 (centres undefined)	none
O=C1OC(c2ccccc2)=NC1=C1C=C(c2ccccc2)OC(c2ccccc2)=C1	none
CN(C)c1ccc(/C=C/C=C/c2cc[n+](C)cc2)cc1	mHTT CaM bind 60
O=S(=O)(c1ccc2nncn2c1)N(Cc1ccccc1Cl)c1ccccc1	none
COc1ccccc1C(=O)N1CCc2c(c(C(=O)NCc3ccc(F)cc3)nn2C)C1	mHTT CaM bind 71
Cc1oc2ccn(Cc3ccc(F)cc3)c(=O)c2c1C(=O)N1CCCCC1	mHTT CaM bind 59
c1cc2c3c(cccc3c1)NC1(CCCCCC1)N2	mHTT CaM bind 53 (no result: Pf apPOL inh)
COc1ccc(-c2cc3ccc(O)c(CN4CCCC(C)C4)c3oc2=O)c(OC)c1 (centres undefined)	none
COc1cccc(NC(=O)C2CCc3sc(C(=O)N4CCOCC4)cc3C2)c1 (centres undefined)	none
CCN1c2cc(C)ccc2-n2cccc2C12CCN(C(=O)c1ccc(F)cc1)CC2	mHTT CaM bind 85
C[C@@H]1CC=C[C@H]2[C@H]1C(=O)N(Cc1ccccc1)[C@H]2c1ccc(-c2ccc(F)cc2)cc1F	none
CCOc1ccc(CNS(=O)(=O)c2ccc3[nH]c4c(c3c2)CCCCC4)cc1	mHTT CaM bind 55
CC(=O)Nc1cc(C(=O)NCC(C)C)c2ccc(C)nc2c1	none
Cc1cc(Cl)ccc1N(CC(=O)Nc1ccc(F)cc1)S(C)(=O)=O	none
CC1CC(C)CN(C(=O)C2CCC(CNS(=O)(=O)c3ccc(Br)s3)CC2)C1 (centres undefined)	none
O=C(Cc1csc(SCC(=O)Nc2ccc(Cl)cc2)n1)NCc1ccccn1	none
C=CCc1cccc(C2Nc3ccccc3C(=O)N2O)c1O (centres undefined)	Pf apPOL inh 57.4
CC(Oc1cccc(Cl)c1)C(=O)N1CCN(c2ccc([N+](=O)[O-])cc2)CC1 (centres undefined)	none
O=C(CN1CCN(C2c3ccccc3-c3ccccc32)CC1)Nc1ccc(F)c(F)c1	mHTT CaM bind 74.0
CCC(=O)Nc1cccc(-c2noc(C3CCCN(C(=O)c4cccc(OC)c4)C3)n2)c1 (centres undefined)	none
COc1ccc(Cl)cc1C(=O)Nc1ccc(-c2nc3ccccc3[nH]2)cc1	mHTT CaM bind 90.0
CC1CCN(C(=O)C2c3ccccc3CCN2CC(=O)Nc2cccc(Cl)c2)CC1 (centres undefined)	mHTT CaM bind 59
Cc1cc(C)c2c(N(C)C)nc(C(=O)NC(C)c3ccc(F)cc3)nc2n1 (centres undefined)	none
CCN1C(=O)C(O)(CC(=O)c2ccccc2OC)c2ccccc21 (centres undefined)	none
COc1cc(NC(=O)Cn2nc(C)c([N+](=O)[O-])c2C)c(OC)cc1Cl	none
c1ccc2c3c([nH]c2c1)-c1nonc1CC3	Pf apPOL inh 93!
Cc1ccccc1C1CCCN1C(=O)Cc1cccc(Cl)c1 (centres undefined)	none
C[C@@H](c1ccccc1)N1C[C@@H](COCc2ccccc2)Oc2cc(N3CC[C@@H](N(C)C)C3)ccc2S1(=O)=O	mHTT CaM bind 100.2
CCOC(=O)c1ccc(NC(=O)CSc2ccc3nnc(-c4ccccn4)n3n2)cc1	none
COc1ccc(OC)c(C=C2SC(=S)N(C(C(=O)O)C(C)C)C2=O)c1 (centres undefined)	mHTT CaM bind 51.1
Cc1cc2c3c(C)n(C)c(C)c3c(C)nn2c1	mHTT CaM bind 79
CC(C)NC(=O)c1cc(-c2ccc3ccccc3c2)on1	none
Cc1cc(Nc2ccc(O)cc2)c2cc(Cl)ccc2n1	none
COc1ccc(-c2coc3c2c(C)cc2oc(=O)c4c(c23)CCC4)cc1	Pf apPOL inh 86
COc1ccc(NC(c2cccnc2)c2ccc3cccnc3c2O)cc1 (centres undefined)	mHTT CaM bind 99
O=C(Nc1ccccn1)c1c(O)c2cccc3c2n(c1=O)CCC3	none
COc1cc(C(C[N+](=O)[O-])c2c(-c3ccccc3)[nH]c3ccccc23)cc(OC)c1OC (centres undefined)	mHTT CaM bind 58
O=C(NC1CC1)c1ccc2c(c1)NC(=O)C(N1CCCCC1)S2 (centres undefined)	none
Fc1ccccc1Nc1ncc2c(n1)CCN(Cc1ccc3c(c1)OCCO3)C2	none
COC(=O)c1[nH]c2c(c1C)C(=O)CC(C)(C)C2	none (no result: Pf apPOL inh)
O=C(O)Cc1nc(-c2cccnc2)n[nH]1	none
O=C(CSc1cn(Cc2ccc(Cl)cc2)c2ccccc12)N1CCCCC1	none
CC1Oc2ccccc2C=C1C=C1SC(=S)N(CCC(=O)O)C1=O (centres undefined)	mHTT CaM bind 53
O=C(NC1CC1)C1CCN(C(=O)Nc2cccs2)CC1	none
O=C(c1ccccc1)N1CCc2sc(C(=O)N3CCN(c4ccccn4)CC3)cc2C1	none
c1ccc2c3c([nH]c2c1)CN(Cc1ccc2c(c1)OCO2)CC3	none
O=C(NCc1ccncc1)c1sc2ncccc2c1-n1cccc1	none
COCOCCn1cc(CN2CCS(=O)(=O)N(Cc3ccc(-c4ccc(Cl)cc4)cc3)C(C)C2=O)nn1 (centres undefined)	none
O=C(Nc1c(C(=O)Nc2ccccc2)cnn1-c1ccccc1)c1ccccc1Br	none
Cc1ccc(-n2cc(-c3ccccc3)c3c(NCC4CCCO4)ncnc32)cc1 (centres undefined)	mHTT CaM bind 56
CC(=O)N(CCC1(Cc2ccccc2Cl)CCOC(C)(C)C1)Cc1ccco1 (centres undefined)	none
CCOc1ccc(C2CC(=O)n3nc(-c4ccc(OC)cc4)nc3S2)cc1OC (centres undefined)	none
O=C(Nc1nc(-c2cccnc2)cs1)c1ccc(S(=O)(=O)N2CCc3ccccc32)cc1	none
COc1cc2c(cc1OC)C(C(=O)Nc1ccc(F)cc1)C1c3ccccc3CCN1C2=O (centres undefined)	none

Source: PubChem
